This is a sample that favours compounds with a hit; in the whole collection about 6.4% have one here.
Gal4-VP16 FLuc – counter-screen for ROR gamma inhibitors: Gal4-VP16 reporter | 3.5% of 310,000 active | Drosophila S2 Gal4-VP16 UAS-luciferase, luminescence, 20 h | Potency, µM (highest dose often 53.6 µM), most hits filed as inhibitors;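 further: Gal4-VP16 expression switched on by copper sulfate through the metallothionein promoter; nearly all actives have a fitted effect of over 50% in size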
Luc counter – counter-screen: inhibitors of Kinase-Glo firefly luciferase; Q27757; Kinase-Glo luciferase, ATP luminescence, 8 min; Potency, µM (top dose mostly 38.3 µM), actives largely listed as inhibitors; 0.28% of 200,000 active; AID 1379; further: nearly all actives have a fitted effect of over 60% in size
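Compounds were added to a substrate mix at pH 7.2 (50 mM imidazole, 10 uM ATP, within the enzyme's linear range), followed by Kinase-Glo detection reagent; luminescence was measured after 8 minutes at ambient temperature.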
RORgamma inh – ROR gamma (mouse) transcription inhibition; Drosophila S2 Gal4-RORgamma UAS-luciferase reporter, 20 h; Potency, µM (titrated, usually from 53.6 µM), most hits filed as inhibitors; 5.4% of 310,000 active; AID 2551; further: nearly all actives have a fitted effect of over 60% in size
Target sequence (P51450 whole entry, looked up, the tested form may be a part): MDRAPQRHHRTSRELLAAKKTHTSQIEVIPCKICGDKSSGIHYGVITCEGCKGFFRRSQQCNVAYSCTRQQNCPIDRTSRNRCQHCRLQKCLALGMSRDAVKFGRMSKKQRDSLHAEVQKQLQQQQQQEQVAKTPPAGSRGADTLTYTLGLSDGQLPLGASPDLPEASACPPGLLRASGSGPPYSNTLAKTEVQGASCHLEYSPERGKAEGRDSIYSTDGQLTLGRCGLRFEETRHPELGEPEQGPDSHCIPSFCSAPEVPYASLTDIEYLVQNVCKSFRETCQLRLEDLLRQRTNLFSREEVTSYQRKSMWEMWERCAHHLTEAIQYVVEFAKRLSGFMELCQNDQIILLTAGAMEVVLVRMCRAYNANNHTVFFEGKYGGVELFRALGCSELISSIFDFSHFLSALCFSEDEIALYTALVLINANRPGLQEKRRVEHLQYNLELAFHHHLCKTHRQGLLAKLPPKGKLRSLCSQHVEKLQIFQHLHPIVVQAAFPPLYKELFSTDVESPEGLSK
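Stably transfected Drosophila Schneider cells are the test system, with ROR gamma fused to Gal4 and luciferase under UAS control; luminescence is read after 20 hr of 700 uM copper sulfate induction at ambient temperature.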
A number is an active result; i = inactive; ? = inconclusive; nt = no result given; [ ] = another dose, or the depositor's remark. The call rests on the fitted dose curve; in most records, active means well fitted curve in the direction sought with a large enough effect; inconclusive means small, poorly fitted or top-dose-only effect, or another doubt; inactive means no such curve, though single readings can be large; an effect the other way counts as inactive or inconclusive.

SMILES | Gal4-VP16 FLuc | Luc counter | RORgamma inh
COC(=O)c1sccc1NC(=O)c1sccc1C | i | i | i
Oc1c(C(c2ccccc2Cl)N2CCCC2)ccc2cccnc12 (stereo unspecified) | i | i | 1.58µM
CCC(C)[C@@H](NC(=O)OC(C)(C)C)c1nnc(S(=O)(=O)Cc2cccc(C)c2)o1 (stereo partly specified) | 5µM | i | 3.2µM
Cc1ccc(/C=N/NC(=O)c2ccc(Br)o2)s1 | 10µM | i | 8.9µM
O=C(NC(NC1CCS(=O)(=O)C1)C(=O)c1cccs1)c1ccccc1 (stereo unspecified) | i | i | i
c1ccc(CSCc2cn3ccccc3n2)cc1 | i | i | 13µM
Cc1cc(C)n(-c2nc(NCCO)c3c4c(sc3n2)CCCC4)n1 | 4.47µM | i | 3.16µM
CCCc1c(C(=O)N/N=C/c2cccnc2)nnn1-c1nonc1N | i | nt | i
Cc1ccc(-c2nn(-c3ccccc3)cc2CNCc2ccccc2)cc1 | 14µM | i | ?
Cc1cccc(NC(=O)CSc2cccc3cccnc23)c1C | i | nt | i
CCOc1ncccc1C(=O)OCC(=O)Nc1c(C)cc(C)cc1C | i | i | i
Cc1sc2ncnc(N3CCCC(C)C3)c2c1C (stereo unspecified) | i | i | i
Cc1ccccc1/C=N/NC(=O)Cc1ccc(Cl)cc1 | i | i | i
C=CCn1c(-c2ccc(=O)n(Cc3ccccc3)c2)n[nH]c1=S | i | i | i
CCC(=O)NC(=S)Nc1ccc(N2CCN(C(=O)c3ccc(Cl)cc3)CC2)cc1 | i | i | i
CC(C)c1ccc(OCC(=O)NNC(=S)NC(=O)c2ccco2)c(Br)c1 | 6.3µM | nt | 6.3µM
CCOC(=O)c1ccccc1-c1csc(N)n1 | i | i | i
CC(C)CCNC(=O)CCCOc1cc(=O)n(C)c2ccccc12 | i | i | 13µM
COC(=O)C1=C(C)N(C)C(=O)NC1c1cccc2ccccc12 (stereo unspecified) | i | nt | i
CC1=C(C)CS(=O)N(S(=O)(=O)c2ccccc2)C1 (stereo unspecified) | 11µM | i | 8.9µM
COc1ccc(-c2csc(NC(C)=O)n2)cc1OC | i | i | i
Cc1ccsc1/C=N/NC(=O)c1nnn(-c2nonc2N)c1-c1ccccc1 | 20µM | nt | 7.1µM
CC(=O)Nc1ccc(S(=O)(=O)N2CCC(C(=O)NCc3cccnc3)CC2)cc1 | i | nt | i
CCOC(=O)c1cc(C#N)c(NCc2ccccc2)nc1C | i | i | i
CN1CCc2cc(O)c(O)cc2C1Cc1ccc(O)c(O)c1 (stereo unspecified) | i | nt | i
SMILES | Gal4-VP16 FLuc | Luc counter | RORgamma inh
O=C(CCN1CCN(c2ccccc2)CC1)N/N=C/c1ccccc1O | 6.3µM | i | 2µM
CCOC(=O)c1ccc(S(=O)(=O)Nc2nc3cc(S(=O)(=O)NC4=NCCCCC4)ccc3s2)cc1 | ? | i | 14µM
COc1cc(/C=N\NC(C)=O)ccc1OC/C=C/c1ccccc1 | 0.45µM | nt | ?
CCn1c(=O)c2c(nc3n2CCCN3c2cccc(C)c2)n(C)c1=O | i | nt | i
N#C/C(=C\c1ccc([N+](=O)[O-])cc1)c1ccccn1 | i | i | i
Cc1nn(CC(=O)NN)c(C)c1Br | i | nt | i
CCNc1sc(C(=O)OCC)c(N)c1C#N | i | i | i
COc1ccc(-n2c(COc3ccccc3)nnc2SCC(N)=O)cc1 | i | i | i
COc1ccc2nc(C)cc(Nc3ccc(C(=O)O)cc3)c2c1 | i | nt | i
COc1ccc(/C=C/C(=O)NC2=NCCS2)cc1OC | i | i | i
CCc1ccc(-n2ccc(=O)c(C(=O)O)n2)cc1 | i | nt | i
Cc1ccc(C(=O)N/N=C2\CCSC2)cc1[N+](=O)[O-] | ? | i | 10µM
O=C(N/N=C/c1cccc(OC(=O)N2CCOCC2)c1)c1cccs1 | 13µM | i | ?
COc1cccc(OCC(=O)NN=C2c3ccccc3-c3ccccc32)c1 | i | i | i
Oc1c(Cl)cc(Cl)cc1C1=NNC(c2ccc(Cl)cc2)C1 (stereo unspecified) | i | i | 8.9µM
N#C/C(=C/c1ccc(O)c(O)c1)c1nc2ccccc2[nH]1 | i | nt | ?
O=C(NC(=S)N1CCCCC1)c1cccs1 | 1.26µM | i | 0.794µM
CC(NC(=O)Nc1ccccc1)C(c1cccs1)N1CCOCC1 (stereo unspecified) | i | i | ?
CC1(C)Cc2c(sc3[nH]c(=O)n(CC(=O)NCC4CCCO4)c(=O)c23)CO1 (stereo unspecified) | ? | nt | i
